IMPase inh: IMPase inhibition in cells. CHO-M1 cells, IP1 accumulation, HTRF TR-FRET ratio. AID 901. P97697. inhibition (IP1 accumulation), % at 46.1 µM. 120,000 tested, under 10 active; active means well fitted curve in the direction sought with a large enough effect in the signal ratio, not every such curve was filed as active; inconclusive means small, poorly fitted or top-dose-only effect, or a change in a side signal; inactive means no such curve, though single readings can be large or run the other way; the % refers to the signal ratio;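 further: cells stimulated with carbachol in lithium chloride buffer; plate controls were DMSO basal wells for no effect and reference inhibitor wells for full effect; higher means more IMPase inhibition seen as more IP1 and lower FRET ratio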
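CHO-M1, 2000 cells/well, cultured 16–30 h; cpd up to 46 uM; carbachol (50 uM solution, stimulation buffer w/ 50 mM LiCl, pH 7.4), 30 min 37C; IP-One TR-FRET, 10 min RT; Ex 320/Em 665, 620; Hill-fit AC50.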
PNC assembly inh: perinucleolar compartment assembly inhibition; PC3M PTB-GFP, PNC prevalence imaging, 16 h; stronger effect = lower value; activity change (PNC), negative = inhibition, % at 10 µM; hit rate 3.1% among 140,000; AID 2417;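 active means readout at or below -70, meaning at least 70% loss of cells showing the perinucleolar compartment, a nuclear body marking cancer cells; inconclusive means readout between -30 and a set limit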;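 further: plate controls were DMSO wells for no effect and camptothecin positive control wells for full effect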
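Read-out is percentage of cells bearing a perinucleolar compartment, from automated 20x imaging of fixed, Hoechst-stained PC3M PTB-GFP cells. Cells were seeded 4 h, then exposed 16 h to compound (23 nl of library stock) in duplicate plates.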
ALDH1A1 inh: ALDH1A1 (human) enzyme inhibition | Purified ALDH1A1, NADH fluorescence, propionaldehyde substrate | Potency, µM (titrated, usually from 75.3 µM), without a hit: top-dose activity, negative = inhibition, usual class: inhibitors | hit rate 7.3% among 220,000 | AID 1030 | P00352;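 further: potency means the concentration at half of the fitted maximal effect; plate controls were no enzyme wells and a reference inhibitor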
NPSR antagonist: neuropeptide S receptor (human) antagonism, cAMP | hit rate 1% among 220,000 | CHO-NPSR cells, cAMP TR-FRET, antagonist mode | Q6W5P4 | Potency, µM (doses to about 38.3 µM), without a hit: at the top dose activity change, negative = inhibition, most hits filed as inhibitors; active means well fitted curve in the direction sought with a large enough effect; inconclusive means small, poorly fitted or top-dose-only effect, or another doubt; inactive means no such curve, though single readings can be large; an effect the other way counts as inactive or inconclusive; further: potency means the concentration at half of the fitted maximal effect; nearly all actives have a fitted effect of over 50% in size
Target sequence (Q6W5P4 whole entry, looked up): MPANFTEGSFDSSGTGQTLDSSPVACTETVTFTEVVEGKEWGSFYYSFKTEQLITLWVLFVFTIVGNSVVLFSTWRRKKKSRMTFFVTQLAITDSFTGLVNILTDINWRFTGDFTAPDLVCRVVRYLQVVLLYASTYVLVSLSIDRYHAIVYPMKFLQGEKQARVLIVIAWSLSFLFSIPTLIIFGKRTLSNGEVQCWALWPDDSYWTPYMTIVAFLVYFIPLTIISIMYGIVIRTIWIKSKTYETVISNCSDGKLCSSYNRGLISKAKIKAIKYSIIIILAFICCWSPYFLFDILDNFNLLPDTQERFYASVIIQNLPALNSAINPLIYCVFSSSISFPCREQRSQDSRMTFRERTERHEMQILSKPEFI
IMPase Li cell: membrane-permeable IMPase blocker, potentiated with lithium. AID 1457. Potency, µM (titrated, usually from 59.4 µM), without a hit: top-dose activity, negative = IMPase inhibition, actives largely listed as inhibitors. hit rate 0.35% among 210,000. CHO-M1 cells, IP1 TR-FRET (IP-One), carbachol + lithium; active means well fitted curve in the direction sought with a large enough effect; inconclusive means small, poorly fitted or top-dose-only effect, or another doubt; inactive means no such curve, though single readings can be large; an effect the other way counts as inactive or inconclusive;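 further: IP1 builds up when IMPase is blocked and the TR-FRET signal falls; potency means the concentration at half of the fitted maximal effect; plate controls were basal vehicle for no effect and high inhibitor control for full effect; nearly all actives have a fitted effect of over 50% in size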
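CHO-M1, 2000 cells/well, 16–30 h culture; cpd + low Li+, 30 min 37C; lysis with d2-IP1/Eu-anti-IP1 Ab, 10 min RT; TR-FRET 665/620 ratio and 620 channel; AC50 via Hill.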
HPGD inh: inhibitors of human 15-hydroxyprostaglandin dehydrogenase (HPGD); P15428; purified HPGD, NADH fluorescence kinetic, PGE2 substrate; Potency, µM, for the others: top-dose activity change, negative = inhibition, most hits filed as inhibitors; hit rate 4.3% among 150,000; AID 894; further: potency means the concentration at half of the fitted maximal effect
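20 nM HPGD preincubated 15 min at room temperature with compound in 50 mM Tris-HCl pH 8, 0.01% Tween 20. Started with 1 mM NAD+ and 30 uM prostaglandin E2; NADH fluorescence (360/450 nm) read 5 times over 30-s intervals, last minus first.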
Starred values were filed as active, the others as inactive; [ ] = dose if it differs, or a comment. A selection: hits, their analogues and other compounds. The true share with any hit is near 11%. Unless noted, the call rests on the fitted dose curve; in most records, active means well fitted inhibition curve with a large enough effect (not every such curve was filed as active); inconclusive means small, poorly fitted or top-dose-only effect, or another doubt; inactive means no such curve, though single readings can be large or run the other way. Unless noted, on the % scale 0 is the no-effect control and ±100 the full control effect.

Screening COc1cc(-c2cccs2)cc(=O)c2c(C)oc(C)c12 returned IMPase inh 1.3, PNC assembly inh -96.2*, ALDH1A1 inh inconclusive, NPSR antagonist -29.0%[46.1 µM], IMPase Li cell 5.5%[38.3 µM] and HPGD inh -12.2%.
For Cc1nc(NC(=O)CSc2nc3cccnc3n2C2CCCCC2)sc1C the results were IMPase inh -4.6, PNC assembly inh -124.9*, ALDH1A1 inh -3.1%, NPSR antagonist -4.4%[46.1 µM], IMPase Li cell -29.3%[38.3 µM] and HPGD inh -12.0%.
For O=C(NCc1ccco1)c1ccc2c(c1)C(=O)N(Cc1ccccc1)C2=O the results were IMPase inh -4.3[1.84 µM], PNC assembly inh inconclusive, ALDH1A1 inh 12.6µM*, NPSR antagonist -9.4%[46.1 µM], IMPase Li cell -4.8%[38.3 µM] and HPGD inh -25.8%.
Screening Cc1c2c(n3c(nc4ccccc43)c1C#N)N(c1ccccc1)CC2 returned PNC assembly inh -94.6*, ALDH1A1 inh inconclusive, NPSR antagonist -18.6%, IMPase Li cell -1.2% and HPGD inh -23.0%.
CC1(C)Cc2[nH]c(=S)c(C#N)cc2CO1 was read as IMPase inh 2.2, PNC assembly inh inconclusive, ALDH1A1 inh 2.24µM*, NPSR antagonist -17.4%[46.1 µM], IMPase Li cell 0.3%[38.3 µM] and HPGD inh 25.1µM*.
For Cc1c(C(=O)OC2CCCC2C)[nH]c2c1C(=O)CCC2 (stereo not drawn) the results were IMPase inh 4.3, PNC assembly inh 21.6, ALDH1A1 inh 8.91µM*, NPSR antagonist -13.4%, IMPase Li cell 10.3% and HPGD inh -15.3%.
`O=C1NC2(CCCCCC2)Oc2ccccc21` gave ALDH1A1 inh 4.6%, NPSR antagonist 11.5% and IMPase Li cell -0.5%.
For CCOC(=O)c1nnn(-c2nonc2-n2cccc2)c1CN1CCC(C)CC1 the results were IMPase inh 2.5, PNC assembly inh 43.0, ALDH1A1 inh -2.9%, NPSR antagonist inconclusive, IMPase Li cell -10.9%[38.3 µM] and HPGD inh -17.2%.
Cc1ccc(-n2c(Cc3ccccc3)n[nH]c2=S)c(C)c1 was read as ALDH1A1 inh 4.8%, NPSR antagonist -11.1% and IMPase Li cell 0.8%.
Cc1cc(C(=O)OCC(=O)c2ccc(Br)s2)c(C)o1 was read as IMPase inh -21.5, PNC assembly inh -29.1, ALDH1A1 inh inconclusive, NPSR antagonist 6.9%[46.1 µM], IMPase Li cell -17.7%[38.3 µM] and HPGD inh inconclusive.
COc1cc(NC(=O)c2ccc3c(SCC(=O)O)c4c(nc3c2)CCCC4)cc(OC)c1OC was read as ALDH1A1 inh 10µM*, NPSR antagonist 22.6% and IMPase Li cell -9.3%.
Screening CCCCCCC(=O)N(O)C1CC(=O)N(c2ccc(C)cc2)C1=O (stereo not drawn) returned IMPase inh -8.8, PNC assembly inh -15.5, ALDH1A1 inh 0.447µM*, NPSR antagonist -3.5%[46.1 µM], IMPase Li cell 24.5%[38.3 µM] and HPGD inh 7.94µM*.
For Cc1cccc(CSc2nnnn2-c2ccccc2)c1 the results were IMPase inh 0.8, PNC assembly inh inconclusive, ALDH1A1 inh inconclusive, NPSR antagonist -16.3%[46.1 µM], IMPase Li cell 12.6%[38.3 µM] and HPGD inh -18.0%.
`N/C(=N\OC(=O)c1ccc(Cl)cc1Cl)c1ccccc1` gave IMPase inh 2.2, PNC assembly inh -8.8, ALDH1A1 inh -5.3%, NPSR antagonist -8.0%[46.1 µM], IMPase Li cell 13.3%[38.3 µM] and HPGD inh 14.1µM*.
`O=C(COc1ccc2ccc(=O)oc2c1)N1CCc2ccccc21` gave ALDH1A1 inh inconclusive, NPSR antagonist 2.2% and IMPase Li cell -15.8%.
`O=C(Cc1cccs1)NCc1ccc(F)cc1` gave IMPase inh -1.7, PNC assembly inh 8.6, ALDH1A1 inh 8.0%, NPSR antagonist -10.0%[46.1 µM], IMPase Li cell -0.7%[38.3 µM] and HPGD inh 25.1µM*.

Screening results: PubChem BioAssay, National Center for Advancing Translational Sciences (NCATS)
